In PubChem BioAssay (NCATS):
Values joined by “and” are separate entries in the source; they are usually repeats but may differ in a detail not shown here. Equal values may be shown once. Results filed as inconclusive are left out. Where a call stands in place of a potency, no number is given. Active and inactive are the calls of the source. The call rests on the fitted dose curve; in most records, active means well fitted curve in the direction sought with a large enough effect; inconclusive means small, poorly fitted or top-dose-only effect, or another doubt; inactive means no such curve, though single readings can be large; an effect the other way counts as inactive or inconclusive.

Key:
[1] = qHTS of pediatric cancer cell lines to identify multiple opportunities for drug repurposing: Primary screen for SJ-GBM2 cells (AID 1347091); further: potency means the concentration at half of the fitted maximal effect
Outline: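 Eight- or eleven-point concentration series, 48 h treatment at 37 degrees C in growth media; readout CellTiter-Glo luminescence. Potency and efficacy were taken from the concentration-response curves.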

[2] = qHTS of pediatric cancer cell lines to identify multiple opportunities for drug repurposing: Primary screen for A673 cells (AID 1347092); further: nearly all actives have a fitted effect of over 45% in size; further: potency means the concentration at half of the fitted maximal effect
Outline: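 Titration-based qHTS on A673 cells: MIPE compounds spanned 11 points (0.78 nM to 46 µM final), NPC compounds 8 points (0.59 nM to 46 µM final). Viability after 48 h was measured by ATP luminescence.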

[3] = qHTS of pediatric cancer cell lines to identify multiple opportunities for drug repurposing: Primary screen for SK-N-MC cells (AID 1347093); further: potency means the concentration at half of the fitted maximal effect
Outline: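 Metabolically active cells were quantified by ATP-dependent luminescence (CellTiter-Glo, 15 min at room temperature) following 48 h treatment. Cells had been plated at 500-1,000 per well and settled for 5 h beforehand.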

[4] = qHTS of pediatric cancer cell lines to identify multiple opportunities for drug repurposing: Primary screen for BT-37 cells (AID 1347094); further: potency means the concentration at half of the fitted maximal effect
Outline: (§1)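 Plated cells (500-1,000 per well, growth media) were allowed to settle for 5 hours, treated with compound dilutions for 48 hours, then lysed with CellTiter-Glo for 15 min at room temperature before luminescence reading.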

[5] = qHTS of pediatric cancer cell lines to identify multiple opportunities for drug repurposing: Primary screen for NB-EBc1 cells (AID 1347095); further: potency means the concentration at half of the fitted maximal effect
Outline: as §1

[6] = qHTS of pediatric cancer cell lines to identify multiple opportunities for drug repurposing: Primary screen for Saos-2 cells (AID 1347097); further: nearly all actives have a fitted effect of over 40% in size; further: potency means the concentration at half of the fitted maximal effect
Outline: as §1

[7] = qHTS of pediatric cancer cell lines to identify multiple opportunities for drug repurposing: Primary screen for SK-N-SH cells (AID 1347098); further: nearly all actives have a fitted effect of over 65% in size; further: potency means the concentration at half of the fitted maximal effect
Outline: (§2)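 Cells (500-1,000/well) rested 5 h, then received compounds for 48 h; metabolically active cells were measured by CellTiter-Glo luminescence. Final concentrations spanned up to 46 µM (MIPE, 11-point) or 0.59 nM-46 µM (NPC, 8-point) in primary screens, 11-point in follow-ups.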

[8] = qHTS of pediatric cancer cell lines to identify multiple opportunities for drug repurposing: Primary screen for NB1643 cells (AID 1347099); further: nearly all actives have a fitted effect of over 50% in size; further: potency means the concentration at half of the fitted maximal effect
Outline: as §1

[9] = qHTS of pediatric cancer cell lines to identify multiple opportunities for drug repurposing: Primary screen for LAN-5 cells (AID 1347100); further: potency means the concentration at half of the fitted maximal effect
Outline: (§3)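 Cells (500-1,000/well) in growth media were settled 5 h at 37 degrees C, then given compounds for 48 h. Viability was read as CellTiter-Glo luminescence. Primary runs used MIPE at 11 points (0.78 nM-46 µM) and NPC at 8 points (0.59 nM-46 µM); follow-ups used 11 points.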

[10] = qHTS of pediatric cancer cell lines to identify multiple opportunities for drug repurposing: Primary screen for Rh18 cells (AID 1347102); further: nearly all actives have a fitted effect of over 65% in size; further: potency means the concentration at half of the fitted maximal effect
Outline: as §3

[11] = qHTS of pediatric cancer cell lines to identify multiple opportunities for drug repurposing: Primary screen for OHS-50 cells (AID 1347103); further: nearly all actives have a fitted effect of over 40% in size; further: potency means the concentration at half of the fitted maximal effect
Outline: as §2

[12] = qHTS of pediatric cancer cell lines to identify multiple opportunities for drug repurposing: Primary screen for RD cells (AID 1347104); further: nearly all actives have a fitted effect of over 55% in size; further: potency means the concentration at half of the fitted maximal effect
Outline: as §1

[13] = qHTS of pediatric cancer cell lines to identify multiple opportunities for drug repurposing: Primary screen for MG 63 (6-TG R) cells (AID 1347105); further: nearly all actives have a fitted effect of over 50% in size; further: potency means the concentration at half of the fitted maximal effect
Outline: as §1

[14] = qHTS of pediatric cancer cell lines to identify multiple opportunities for drug repurposing: Primary screen for Rh30 cells (AID 1347107); further: nearly all actives have a fitted effect of over 75% in size; further: potency means the concentration at half of the fitted maximal effect
Outline: as §3

[15] = qHTS of pediatric cancer cell lines to identify multiple opportunities for drug repurposing: Primary screen for Rh41 cells (AID 1347108); further: nearly all actives have a fitted effect of over 70% in size; further: potency means the concentration at half of the fitted maximal effect
Outline: as §1

[16] = qHTS of pediatric cancer cell lines to identify multiple opportunities for drug repurposing: Confirmatory screen for NB1643 cells (AID 1347109); further: nearly all actives have a fitted effect of over 45% in size; further: potency means the concentration at half of the fitted maximal effect
Outline: as §3

[17] = qHTS of pediatric cancer cell lines to identify multiple opportunities for drug repurposing: Confirmatory screen for A673 cells (AID 1347110);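 further: cells exposed to compound for 48 h before the viability read; nearly all actives have a fitted effect of over 65% in size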; further: potency means the concentration at half of the fitted maximal effect
Outline: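 Forty-eight-hour viability assay. Follow-up compounds ran at 11-point dilutions; positive control bortezomib at 2.3 uM final, neutral control DMSO.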

[18] = qHTS of pediatric cancer cell lines to identify multiple opportunities for drug repurposing: Primary screen for U-2 OS cells (AID 1347096); further: nearly all actives have a fitted effect of over 50% in size; further: potency means the concentration at half of the fitted maximal effect
Outline: as §3

[19] = qHTS of pediatric cancer cell lines to identify multiple opportunities for drug repurposing: Primary screen for control Hh wild type fibroblast cells (AID 1347106);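 further: series mostly up to about 46 µM; a drop in luminescence marks cytotoxicity and a rise apparent proliferation; nearly all actives have a fitted effect of over 55% in size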
Outline: as §3

[20] = qHTS of pediatric cancer cell lines to identify multiple opportunities for drug repurposing: Primary screen for BT-12 cells (AID 1347101); further: nearly all actives have a fitted effect of over 25% in size; further: potency means the concentration at half of the fitted maximal effect
Outline: as §2

Row | Compound | Potency [1] | Potency [2] | Potency [3] | Potency [4] | Potency [5] | Potency [6] | Potency [7] | Potency [8] | Potency [9] | Potency [10] | Potency [11] | Potency [12] | Potency [13] | Potency [14] | Potency [15] | Potency [16] | Potency [17] | Potency [18] | Potency [19] | Potency [20]
1 | Oc1cccc(-c2nc(N3CCOCC3)c3oc4ncccc4c3n2)c1 | 0.0855 µM (active) | 2.15 µM (active) | 0.0481 µM (active) | 0.444 µM (active) | 0.191 µM (active) | 0.34 µM (active) | 0.879 µM (active) | 0.215 µM (active) | 0.96 µM (active) | 0.303 µM (active) | 0.444 µM (active) | 0.241 µM (active) | 0.0855 µM (active) | 13.6 µM (active) | 0.382 µM (active) | 2.4 µM (active) | 1.85 µM (active) |  |  | 
2 | Cc1cn[nH]c1 | inactive | inactive | inactive |  |  | inactive | inactive | inactive | inactive | inactive | 0.611 µM (active) |  | inactive | inactive |  | inactive | inactive | inactive | inactive | 
3 | CCc1cncnc1N1CCN(Cc2nc3ccc(C(F)(F)F)cc3[nH]2)CC1 | inactive | 29.6 µM (active) | 23.5 µM (active) |  |  |  |  |  |  |  | 15.3 µM (active) |  |  |  |  |  |  | inactive | inactive | 12.2 µM (active)
4 | CN(C)C(=O)c1ccc(S(=O)(=O)c2ccc(NC(=O)[C@@](C)(O)C(F)(F)F)c(Cl)c2)cc1 | inactive | 18.7 µM (active) | 16.6 µM (active) |  | inactive |  | inactive |  | inactive | inactive |  |  |  | inactive |  |  |  | inactive | inactive | 13.7 µM (active)
5 | OCCC#Cc1nc(-c2ccc(F)cc2)c(-c2ccncc2)n1CCCc1ccccc1 | 23.5 µM (active) | 18.7 µM (active) | 18.7 µM (active) |  | 16.6 µM (active) |  | inactive |  | 16.6 µM (active) |  | 27.3 µM (active) |  | 29.6 µM (active) |  | 18.7 µM (active) |  |  |  | inactive | 
6 | O=C(NOC[C@H](O)CO)c1ccc(F)c(F)c1Nc1ccc(I)cc1F | inactive | 5.9 µM (active) | 0.0469 µM (active) |  |  | inactive | 0.341 µM (active) |  |  | inactive | inactive | 0.0935 µM (active) |  |  |  | inactive | inactive |  |  | 
7 | Cc1c(CCOc2ccc(C(=O)O)cc2)c2cc(Cl)ccc2n1C(c1ccccc1)c1ccccc1 | inactive | 18.7 µM (active) | 14.8 µM (active) |  |  | inactive | 24.1 µM (active) |  |  | inactive |  |  | inactive |  | inactive |  |  | inactive | inactive | 
8 | COc1ccc(-c2ccc3c(N4CCOC[C@H]4C)nc(N4CCOC[C@H]4C)nc3n2)cc1CO | 0.0083 µM (active) | 0.0235 µM (active) | 0.0047 µM (active) | 0.0544 µM (active) | 0.0332 µM (active) | 0.469 µM (active) | inactive |  |  | 0.132 µM (active) | 0.0544 µM (active) | 0.0372 µM (active) | 0.0187 µM (active) | inactive | 0.0418 µM (active) |  | 0.117 µM (active) |  |  | 
9 | CCOc1ccn(-c2ccc(F)cc2)c(=O)c1C(=O)Nc1ccc(Oc2ccnc(N)c2Cl)c(F)c1 | 0.059 µM (active) | 18.7 µM (active) | 13.2 µM (active) |  |  | 16.6 µM (active) |  |  | 7.43 µM (active) |  | 19.3 µM (active) | inactive |  | inactive |  |  | 13.1 µM (active) | inactive |  | 
10 | N#CC[C@H](C1CCCC1)n1cc(-c2ncnc3[nH]ccc23)cn1 | inactive | 23.5 µM (active) | 23.5 µM (active) |  | inactive | inactive | inactive | 14.8 µM (active) | 18.7 µM (active) |  |  |  |  |  |  |  |  | inactive | inactive | inactive
11 | CO[C@@H]1[C@H](N(C)C(=O)c2ccccc2)C[C@H]2O[C@]1(C)n1c3ccccc3c3c4c(c5c6ccccc6n2c5c31)C(=O)NC4 | 0.833 µM (active) | 0.935 µM (active) | 0.662 µM (active) |  |  | 0.833 µM (active) | 1.92 µM (active) |  | 0.526 µM (active) | 1.32 µM (active) | 2.17 µM (active) | inactive | 0.743 µM (active) | inactive | inactive | 3.29 µM (active) | inactive | 3.72 µM (active) |  | 
12 | Cc1cc(C=c2sc3nc4ccccc4n3c2=O)c(C)n1-c1ccccc1 | inactive | inactive | inactive |  | inactive |  | inactive |  | inactive |  |  | inactive | inactive |  |  |  |  | inactive | inactive | inactive
13 | CCn1c(-c2nonc2N)nc2c(C#CC(C)(C)O)ncc(OC[C@H]3CCCNC3)c21 | 23.5 µM (active) | 11.8 µM (active) | 0.469 µM (active) |  | 18.7 µM (active) |  |  | 18.7 µM (active) | 5.26 µM (active) | inactive |  | 23.5 µM (active) |  | inactive |  |  |  | inactive | inactive | inactive
14 | Cc1ccc(N(CC2=NCCN2)c2cccc(O)c2)cc1 | inactive | 18.7 µM (active) and 16.8 µM (active) |  | inactive | inactive |  |  | inactive | inactive | inactive | 27.3 µM (active) and 30.9 µM (active) | inactive | inactive | inactive | inactive |  |  | inactive | inactive | 
15 | Cc1cnc(Nc2ccc(OCCN3CCCC3)cc2)nc1Nc1cccc(S(=O)(=O)NC(C)(C)C)c1 | inactive |  | 18.7 µM (active) | inactive | inactive | inactive |  | 23.5 µM (active) | inactive | inactive |  | inactive |  | inactive | inactive |  |  | inactive | inactive | 
